Records with an inconclusive call do not appear. Where a call stands in place of a potency, no number is given. The source made the active and inactive calls. Unless noted, the call rests on the fitted dose curve.
Tested on: not listed separately
Assay: cAMP Responsive Elements (CRE) small molecule antagonists, cell-based qHTS assay (AID 1963591; active means well fitted inhibition curve with a large enough effect in the signal ratio in the repeat runs, not every such curve was filed as active; the % refers to the signal ratio)
Settings: CRE-bla HEK293T, beta-lactamase FRET ratio; series mostly up to 92.4 µM
Method in brief: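 HEK293T cells carrying a CRE-driven beta-lactamase reporter receive compound and NKH477 (0.25 uM final) for 3 h. Fluorescence from LiveBLAzer B/G FRET substrate is read after 2 h at room temperature.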

Compound	Potency
O=S(=O)(O)c1ccc2cc(O)c(S(=O)(=O)O)cc2c1	inactive
COCCOCCOCCOCCOC	inactive
COCCOCCOCCOCCOCCO	inactive
CCCO	inactive
O=[N+]([O-])c1ccc(Oc2ccc([N+](=O)[O-])cc2)cc1	inactive
CC[N+](C)(C)c1cccc(O)c1	inactive
CCCCCCCN	inactive
CS(C)(=O)=O	inactive
O=c1[nH]c(=O)c2cn[nH]c2[nH]1	inactive
CCC(COC(=O)CCS)(COC(=O)CCS)COC(=O)CCS	inactive
CC(C)N=C(N)/N=C(\N)Nc1ccc(Cl)cc1	inactive
CCCCCCCC(=O)N(C)C	inactive
CCCCC(C)C(=O)O (configuration not stated)	inactive
CCO[Si](CCCN=C=O)(OCC)OCC	inactive
CCCCCCCCO[C@@H]1O[C@H](CO)[C@@H](O)[C@H](O)[C@H]1O	inactive
Cc1ccc(N=Nc2c(O)ccc3ccccc23)c(C)c1	inactive
CCCOCCO	inactive
COc1ccc(N=[N+]([O-])c2ccc(OC)cc2)cc1	inactive

Compound	Potency
Cc1cc(N)n(-c2ccccc2)n1	inactive
O=C1OC(=O)c2ccccc21	inactive
OC[C@H]1O[C@H](O[C@H]2O[C@H](CO)[C@@H](O)[C@H](O)[C@H]2O)[C@H](O)[C@@H](O)[C@@H]1O	inactive
CCSC(=O)N(CC)CC	inactive
CCCCC(=O)N(C)C	inactive
CC(=O)NC(Cc1ccccc1)C(=O)O (configuration not stated)	inactive
CCCC(C)CCC(C)=O (configuration not stated)	inactive
C/C=C/C(=O)C1=C(C)C=CCC1(C)C	inactive
NS(=O)(=O)c1ccccc1OC(F)(F)F	inactive
C1CN(CCOCCN2CCOCC2)CCO1	inactive
CC(=O)CC/C=C(\C)CC/C=C(\C)CC/C=C(\C)CCC=C(C)C	inactive
C=CCOCC(O)CO (configuration not stated)	inactive
CC(CCC(=O)O)C(=O)O (configuration not stated)	inactive
CCOC(C)(C)C	inactive
O=Cc1cccc([N+](=O)[O-])c1	inactive
CC(C)CC(O)Cc1ccccc1 (configuration not stated)	inactive
CC(=O)OCCN(CCOC(C)=O)c1ccc(N=Nc2ccc([N+](=O)[O-])cc2C#N)cc1	inactive

Target: Beta-2 adrenergic receptor (Homo sapiens) (UniProt P07550)
Sequence (P07550 whole entry, looked up): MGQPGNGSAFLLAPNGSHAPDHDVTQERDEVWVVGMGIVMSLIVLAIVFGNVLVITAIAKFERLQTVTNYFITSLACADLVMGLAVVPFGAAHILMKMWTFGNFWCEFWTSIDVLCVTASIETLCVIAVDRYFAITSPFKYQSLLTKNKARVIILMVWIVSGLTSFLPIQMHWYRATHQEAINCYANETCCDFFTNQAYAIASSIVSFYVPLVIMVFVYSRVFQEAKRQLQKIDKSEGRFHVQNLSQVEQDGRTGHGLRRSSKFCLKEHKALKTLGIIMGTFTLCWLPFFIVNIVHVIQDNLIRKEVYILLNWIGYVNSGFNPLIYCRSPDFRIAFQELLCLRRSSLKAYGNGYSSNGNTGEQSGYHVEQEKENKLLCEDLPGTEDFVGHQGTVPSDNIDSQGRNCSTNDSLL
Assay: Adrenergic beta2 receptor (ADRB2) small molecule antagonists, cell-based qHTS assay (AID 1963592); further: nearly all actives have a fitted effect of over 50% in size
Settings: CHO-ADRB2 cells, isoproterenol-stimulated cAMP HTRF ratio, 0.5 h; series mostly up to 92.4 µM
Method in brief: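 Cells (CHO, stable ADRB2 overexpression) incubated 18-20hr at 37C; compounds added from DMSO; agonist mix (1nM isoproterenol, 100uM IBMX, 25uM Ro-20-1724) added; 0.5hr RT; d2-cAMP and anti-cAMP-cryptate added; 1hr RT; 665/615 nm read.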

Compound	Potency
O=S(=O)(O)c1ccc2cc(O)c(S(=O)(=O)O)cc2c1	inactive
COCCOCCOCCOCCOC	inactive
COCCOCCOCCOCCOCCO	inactive
CCCO	inactive
O=[N+]([O-])c1ccc(Oc2ccc([N+](=O)[O-])cc2)cc1	inactive
CC[N+](C)(C)c1cccc(O)c1	inactive
CCCCCCCN	inactive
CS(C)(=O)=O	inactive
O=c1[nH]c(=O)c2cn[nH]c2[nH]1	inactive
CCC(COC(=O)CCS)(COC(=O)CCS)COC(=O)CCS	inactive
CC(C)N=C(N)/N=C(\N)Nc1ccc(Cl)cc1	inactive
CC(C)(C)c1ccc(O)c(C(C)(C)C)c1	inactive
CCCCCCCC(=O)N(C)C	inactive
CCCCC(C)C(=O)O (configuration not stated)	inactive
CCO[Si](CCCN=C=O)(OCC)OCC	inactive
CCCCCCCCO[C@@H]1O[C@H](CO)[C@@H](O)[C@H](O)[C@H]1O	inactive
Cc1ccc(N=Nc2c(O)ccc3ccccc23)c(C)c1	inactive
CCCOCCO	inactive
COc1ccc(N=[N+]([O-])c2ccc(OC)cc2)cc1	inactive

Compound	Potency
Cc1cc(N)n(-c2ccccc2)n1	inactive
O=C1OC(=O)c2ccccc21	inactive
OC[C@H]1O[C@H](O[C@H]2O[C@H](CO)[C@@H](O)[C@H](O)[C@H]2O)[C@H](O)[C@@H](O)[C@@H]1O	inactive
CCSC(=O)N(CC)CC	inactive
CCCCC(=O)N(C)C	inactive
CC(=O)NC(Cc1ccccc1)C(=O)O (configuration not stated)	inactive
C=C(C)C(=O)NCCC[N+](C)(C)C	inactive
CCCC(C)CCC(C)=O (configuration not stated)	inactive
C/C=C/C(=O)C1=C(C)C=CCC1(C)C	inactive
CC(=O)Oc1ccccc1C(=O)Nc1ncc([N+](=O)[O-])s1	inactive
C1CN(CCOCCN2CCOCC2)CCO1	inactive
CC(=O)CC/C=C(\C)CC/C=C(\C)CC/C=C(\C)CCC=C(C)C	inactive
C=CCOCC(O)CO (configuration not stated)	inactive
CC(CCC(=O)O)C(=O)O (configuration not stated)	inactive
CCOC(C)(C)C	inactive
O=Cc1cccc([N+](=O)[O-])c1	inactive
CC(C)CC(O)Cc1ccccc1 (configuration not stated)	inactive
CC(=O)OCCN(CCOC(C)=O)c1ccc(N=Nc2ccc([N+](=O)[O-])cc2C#N)cc1	inactive
